uPA generation = qHTS for Inhibitors of Cell Surface uPA Generation; actives 0.31% (n = 330,000); cell surface uPA generation assay, qHTS; Potency, µM (top dose mostly 38.3 µM), inactives show at the highest dose activity change, negative = inhibition, hits mostly inhibitors; active means well fitted inhibition curve with a large enough effect; inconclusive means small, poorly fitted or top-dose-only effect; inactive means no such curve, though single readings can be large or run the other way; tested in mouse RAW 264.7 cells; further: potency means the concentration at half of the fitted maximal effect; on the % scale 0 is the no-effect control and ±100 the full control effect; nearly all actives have a fitted effect of over 55% in size
Giardia kill = Small Molecules that selectively kill Giardia lamblia: qHTS | Giardia lamblia trophozoite viability | actives 0.15% (n = 340,000) | activity change, % at 7.66 µM, hits read low | AID 540267, 2011; in the data active means activity change below about -80%; inconclusive means between about -30% and that limit;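 further: parasites exposed to compound for two days anaerobically before the ATP read; on the % scale 0 is the no-effect control and ±100 the full control effect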
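Giardia lamblia trophozoites (100 cells/well) were incubated with compounds for 48 h at 37 deg C under anaerobic conditions. Viability was read as ATP content by one-step luminescence after 15-30 min at room temperature.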
MCF10A rereplic = A quantitative high throughput screen for small molecules that induce DNA re-replication in MCF 10a normal breast cells. MCF 10A DNA re-replication, Hoechst nuclear intensity, 48 h. Potency, µM (doses to about 46.1 µM), without a hit: top-dose activity, positive = re-replication, actives largely listed as activators. actives 2.9% (n = 350,000). AID 624296, 2012; further: potency means the concentration at half of the fitted maximal effect; % of control where 0% means no effect; nearly all actives have a fitted effect of over 50% in size
SW480 rereplic = A quantitative high throughput screen for small molecules that induce DNA re-replication in SW480 colon adenocarcinoma cells | actives 1.8% (n = 340,000) | Potency, µM (doses to about 46.1 µM), inactives show at the highest dose re-replication activation, usual class: activators | AID 624297, 2012 | SW480 DNA re-replication, Hoechst DNA content imaging, 48 h; further: potency means the concentration at half of the fitted maximal effect; % of control where 0% means no effect; nearly all actives have a fitted effect of over 55% in size
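Image-based DNA-content assay: after two days of treatment, nuclei were labelled with the DNA dye Hoechst and imaged, and hits were compounds raising the count of nuclei showing high fluorescence intensity.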
* marks the source's active call; other numbers are inactive results; u = inconclusive; x = no result shown; [ ] = remark or other dose. The list is not random: actives were taken first. Their share in the collection is about 4.3%. Unless noted, the call rests on the fitted dose curve; in most records, active means well fitted activation curve with a large enough effect; inconclusive means small, poorly fitted or top-dose-only effect; inactive means no such curve, though single readings can be large or run the other way.

SMILES	uPA generation	Giardia kill	MCF10A rereplic	SW480 rereplic
CCCCNC(=O)CSc1nnc(-c2cccc(S(=O)(=O)N3CCOCC3)c2)o1	-4%	-27	6%	0%
CCOC(=O)C1CCN(C(=O)c2cc(-c3ccncc3)nc3ccccc23)CC1	-12%	3	2%	-8%
COCCn1c(=NC(=O)c2cc(-c3cccs3)nc3ccccc23)sc2cc(S(N)(=O)=O)ccc21	-7%	2	u	21%
COC(=O)CC1COc2ccccc2N1S(=O)(=O)c1ccc(OC)cc1 (centres undefined)	-10%	7	15µM*	u
Cn1c(=O)[nH]c(=O)c2c1nc(Br)n2CCCSc1nc2ccccc2o1	x	16	13µM*	7.3µM*
COC1=C(OC)C(=O)C(Sc2ccc3ccccc3c2)=CC1=O	-9%	-8	5.8µM*	18µM*
Cc1ccc(Sc2ccc(NC(=O)CCl)cc2)cc1C	13µM*	1	u	u
O=C(O)c1cc(-c2ccc(-c3ccc(F)cc3)o2)nc2ccccc12	u	u	u	-5%
CCN(CC)S(=O)(=O)c1cc(C(=O)Nc2cc(S(=O)(=O)N3CCOCC3)ccc2N2CCN(C)CC2)ccc1C	u	3	-7%	4%
CCN1CCN(c2ccc(S(=O)(=O)N3CCCCC3)cc2NC(=O)/C=C/c2cc(OC)ccc2OC)CC1	-5%	7	21µM*	149%
COC(=O)c1ccc2nc(NC(=O)C(C)C)sc2c1	-15%	0	-11%	1%
COc1ccc(C(=S)N2CCN(c3cccc(Cl)c3)CC2)c(OC)c1	-19%	-12	7.3µM*	4.1µM*
COc1cc(-c2nnc(NC(=O)CCS(=O)(=O)c3ccc(F)cc3)o2)cc(OC)c1OC	21%	-18	16µM*	23%
Cc1ccc(O)c(-c2cc(-c3cccc(F)c3)n[nH]2)c1	-7%	-27	26µM*	u
CCN(c1ccccc1)S(=O)(=O)c1cc(C(=O)NCC(c2ccc(OC)cc2)N(C)C)ccc1C (centres undefined)	u	4	u	u
CC1=C(/C=C/C(C)=C\C=C\C(C)=C\C=C\C=C(C)\C=C\C=C(C)\C=C\C2=C(C)C[C@@H](O)CC2(C)C)C(C)(C)C[C@H](O)C1	x	x	u	12%
Cc1ccc(C)c(N2CCN(C(=O)CCc3nc(-c4ccccc4F)no3)CC2)c1	8%	23	16µM*	3%
CCOc1ccccc1C(=O)Nc1ccccc1C(N)=O	x	1	4%	-5%
COc1ccc(N(C)C(=O)Nc2ccc3nsnc3c2)cc1	-10%	-2	-9%	1%
CN(C)c1ccc(-c2cc(C3C4C=CCCC4(C)C(=O)N3Cc3ccccc3)ccc2F)cc1 (centres undefined)	x	-27	x	x
CCCOC(=O)c1ccc(N)cc1	x	x	8%	2%
Cc1ccc(S(=O)(=O)N2CCCCC2CCNC(=O)C(=O)NCc2ccco2)cc1 (centres undefined)	-19%	-4	9.2µM*	u
O=C(COC(=O)C1CCN(c2ccc(C(F)(F)F)cn2)CC1)c1ccccc1	-2%	21	-2%	-117%
CC(=O)c1cccc(NC(=O)c2ccc([N+](=O)[O-])o2)c1	-6%	-88*	4.1µM*	u
Cc1ccc2nc3c(cc(C(=O)NCCc4ccccc4)c(=N)n3CCN3CCOCC3)c(=O)n2c1	1%	16	18µM*	5.2µM*
SMILES	uPA generation	Giardia kill	MCF10A rereplic	SW480 rereplic
Cc1ccc(O)c(NC(=S)NC(=O)c2ccc(-c3ccc(Cl)cc3)o2)c1	3%	24	6.5µM*	26%
O=C(Nc1ccc(Cl)c(Cl)c1)C1=Cc2ccccc2OC1	9%	-17	21µM*	3%
Cc1ccc(NC(=O)c2cccs2)cc1S(=O)(=O)Nc1cccc(Cl)c1	-4%	45	u	1%
CCOc1ccc2nc3cc(N)ccc3c(N)c2c1	x	x	27%	13%
Cc1cc([N+](=O)[O-])ccc1-c1ccc(C2Nc3ccccc3C(=O)N2O)o1 (centres undefined)	x	-2	10µM*	u
O=P(Cc1cccc2ccccc12)(c1ccccc1)c1ccccc1	-8%	2	2%	2%
Cc1cc(Br)c(S(=O)(=O)n2nnc3ccccc32)cc1C	-4%	11	10µM*	u
Cc1nnc(SCC2=C(C(=O)O)N3C(=O)C(NC(=O)Cn4ncc(Cl)c4C)C3SC2)s1 (centres undefined)	-2%	-8	-1%	-12%
CCc1ccccc1NC(=O)Cn1nnc(C(=O)NCc2cccc(OC)c2)c1N	4µM*	12	7.3µM*	u
N#C/C(=C\c1c(F)cccc1Cl)c1nn(-c2ccccc2)c(-n2cccc2)c1C#N	-13%	-12	u	-46%
CCCCN(C)S(=O)(=O)c1ccc(C(=O)N=c2sc3cc(NC(C)=O)ccc3n2C)cc1	16%	6	-2%	-4%
COc1ccc(NC(=O)C(=O)NCC2CCCN2S(=O)(=O)c2cccs2)cc1 (centres undefined)	-13%	-4	6.5µM*	2.6µM*
COc1cccc(NC(=O)CSc2nc3c(sc4ccccc43)c(=O)n2CCCN2CCCC2)c1	0%	25	18µM*	u
COc1cc(/C=C(\C#N)c2nc3ccccc3[nH]2)cc(Br)c1OCc1ccccc1	5%	-6	18µM*	18µM*
CC[C@]12c3[nH]c4ccccc4c3CCN1C(=O)C(CC(=O)NCc1ccc(OC)c(OC)c1)C[C@@H]2C(=O)N1CCN(C(=O)C2CC2)CC1 (some centres undefined)	8%	12	0%	-1%
O=C(c1c[nH]c(C(=O)N2CCN(c3ccccc3F)CC2)c1)c1cccc(Cl)c1Cl	u	-21	3.7µM*	u
CCCn1c(=O)c(C(=O)NNS(=O)(=O)c2ccc(Cl)cc2)c(O)c2ccccc21	13%	-8	15µM*	-3%
N#Cc1c(C(F)(F)F)cc(-c2cccc(Cl)c2)[nH]c1=O	2%	35	16µM*	u
CCCNC(=O)c1nc(C)n(-c2ccc([N+](=O)[O-])cc2)n1	2%	5	0%	-7%
CCn1c2ccccc2c2cc(/C=N/n3cn[nH]c3=S)ccc21	-8%	10	u	3.7µM*
O=S1(=O)c2cccc3cccc(c23)N1CCCN1CCN(c2ccc(F)cc2)CC1	x	x	u	-4%
CN(Cc1ccccc1F)C(=O)c1cccc(NC(=O)CC2SC(N3CCCCC3)=NC2=O)c1 (centres undefined)	-4%	-10	6%	1%
O=[N+]([O-])c1ccc(/C=N/NC(=S)Nc2ccccc2F)o1	3%	-16	-10%	13%
CCn1c2ccccc2c2cc(NC(=O)c3cccc(OC)c3)ccc21	x	-11	u	7.9µM*
COc1ccc(-c2cc(C(F)(F)F)nc(S(=O)(=O)CCCC(=O)Nc3cccnc3Cl)n2)cc1OC	-11%	-18	12µM*	3%
Cc1ccc2c(c1)[C@H]1[C@H](CO2)[C@H](c2ccccc2)[C@]2(C)C(=O)Nc3cc(F)c(F)cc3C(=O)N12	u	-2	5.2µM*	23µM*
CCn1c2ccccc2c2cc(/C=N/n3c(-c4cc(C)[nH]n4)n[nH]c3=S)ccc21	6%	-4	8.2µM*	-32%
CC(=O)OC1C(=O)N(Cc2ccccc2)C1c1ccc(C)cc1 (centres undefined)	4%	3	u	9%
CCOC(=O)c1ccc(NC2=CC(=O)C(=O)c3ccccc32)cc1	-19%	-12	13µM*	u
